Data reported in PubChem BioAssay (EPA / NIEHS).
Active and inactive are the calls of the source. How the source made its calls: active means hit-call score of the fitted dose curve at least 0.9, where 1 is the maximum; inactive means score below 0.9.

System: not listed separately
Assay: ATG_Sox_CIS: Attagene CIS-FACTORIAL HepG2 Assay for human SRY-box transcription factor (SOX) (AID 2282960)
Conditions: HepG2 Attagene cis-factorial SOX reporter, mRNA; actives raise or lower the signal
Method in brief: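 Using transiently transfected HepG2 cells, reporter transcription driven by cis elements was assessed 24 h after dosing. Signal was fluorescence of capillary-separated RT-PCR products, with DMSO defining baseline activity.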
With `Cc1c(C(=O)O)c(O)cc2c1C(=O)c1c(O)c([C@@H]3O[C@H](CO)[C@@H](O)[C@H](O)[C@H]3O)c(O)c(O)c1C2=O` the outcome was “inactive”.
For `Cc1cc(NC(=O)C(=O)O)cc(C)c1Oc1ccc(O)c2c1CCC2`, the outcome was “inactive”.
For `CCCCCCCCCCO`, the outcome was “inactive”.
In the case of `CCc1c(C(=O)NN2CCCCC2)nn(-c2ccc(Cl)cc2Cl)c1-c1ccc(Br)cc1`, the outcome is reported as “inactive”.
With `COc1cc(S(=O)(=O)O)c(C)cc1N=Nc1c(O)ccc2cc(S(=O)(=O)O)ccc12` the outcome was “inactive”.
In the case of `CCOC(=O)C(C)(C)Oc1ccc(Cl)cc1`, the outcome is reported as “inactive”.
For `CN1CCN(Cc2cc(-c3ccc4[nH]c(=O)oc4c3)co2)[C@@H](c2ccc(F)cc2)C1`, the outcome was “inactive”.
In the case of `FC(F)(F)C(F)(F)C(F)(F)C(F)(F)C(F)(F)C(F)(F)CCI`, the outcome is reported as “inactive”.
With `CNC(=O)[C@H]1O[C@@H](n2cnc3c(NCc4cc(Cl)ccc4OCc4cc(C)no4)ncnc32)[C@H](O)[C@@H]1N` the outcome was “inactive”.
With `CCCCc1ccc2c(n1)[C@@H](c1ccc(OC)cc1C[C@H](C)C(=O)O)[C@H](C(=O)O)[C@H]2c1ccc2c(c1)OCO2` the outcome was “inactive”.
With `O=C(O)CCCCC(=O)O` the outcome was “inactive”.
For `CCCCCCCCCCCC(=O)OC`, the outcome was “inactive”.
For `Cc1ccc(Cl)cc1`, the outcome was “inactive”.
In the case of `CC(CO)OC(C)CO` (stereo not given) (tested in a mixture with another compound), the outcome is reported as “inactive”.
With `COCCOCCOC` the outcome was “inactive”.
With `CC(=O)OCCOCCOCCOC(C)=O` the outcome was “inactive”.
With `COc1cc(-c2nc(NC(=O)c3cc4cc(C)cc(C)c4n3CC(=O)O)sc2CCC2CCCCC2)c(OC)cc1Cl` the AC50 was 100 µM (active).
With `O=C(O)Cc1ccccc1Nc1c(Cl)cccc1Cl` the outcome was “inactive”.
For `Cc1ccccc1Cl`, the outcome was “inactive”.
With `Cc1nc(C)nc(N2C[C@@H](C)N(c3ccnc([C@@H](C)O)n3)[C@@H](C)C2)n1` the outcome was “inactive”.
With `NS(=O)(=O)c1cc2c(cc1Cl)NCNS2(=O)=O` the outcome was “inactive”.
For `NC(=O)Cn1c(=O)cc(CCN2CCN(c3nccc4sccc34)CC2)c2ccc(F)cc21`, the outcome was “inactive”.
With `Cc1cc(=O)[nH]c(=S)[nH]1` the outcome was “inactive”.
For `CCCCN(CCCC)CCCC`, the outcome was “inactive”.
With `Cc1nc(-c2ccc3c(c2)CCN(CCC2CCC(NC(=O)/C=C/c4ccc(F)cc4)CC2)CC3)no1` (stereo not given) the outcome was “inactive”.
For `COc1cc(/C=C/C(=O)CC(=O)/C=C/c2ccc(O)c(OC)c2)ccc1O`, the AC50 was 43.1 µM (active).
For `O=c1[nH]cc(F)c(=O)[nH]1`, the outcome was “inactive”.
With `CN[C@H]1CC[C@@H](c2ccc(Cl)c(Cl)c2)c2ccc(S(N)(=O)=O)cc21` the outcome was “inactive”.
In the case of `Nc1nc(N)c2nc(CNc3ccc(C(=O)N[C@@H](CCC(=O)O)C(=O)O)cc3)cnc2n1`, the outcome is reported as “inactive”.

Target: Transcription factor Sp1 (Homo sapiens) (UniProt P08047)
Sequence (P08047 whole entry, looked up): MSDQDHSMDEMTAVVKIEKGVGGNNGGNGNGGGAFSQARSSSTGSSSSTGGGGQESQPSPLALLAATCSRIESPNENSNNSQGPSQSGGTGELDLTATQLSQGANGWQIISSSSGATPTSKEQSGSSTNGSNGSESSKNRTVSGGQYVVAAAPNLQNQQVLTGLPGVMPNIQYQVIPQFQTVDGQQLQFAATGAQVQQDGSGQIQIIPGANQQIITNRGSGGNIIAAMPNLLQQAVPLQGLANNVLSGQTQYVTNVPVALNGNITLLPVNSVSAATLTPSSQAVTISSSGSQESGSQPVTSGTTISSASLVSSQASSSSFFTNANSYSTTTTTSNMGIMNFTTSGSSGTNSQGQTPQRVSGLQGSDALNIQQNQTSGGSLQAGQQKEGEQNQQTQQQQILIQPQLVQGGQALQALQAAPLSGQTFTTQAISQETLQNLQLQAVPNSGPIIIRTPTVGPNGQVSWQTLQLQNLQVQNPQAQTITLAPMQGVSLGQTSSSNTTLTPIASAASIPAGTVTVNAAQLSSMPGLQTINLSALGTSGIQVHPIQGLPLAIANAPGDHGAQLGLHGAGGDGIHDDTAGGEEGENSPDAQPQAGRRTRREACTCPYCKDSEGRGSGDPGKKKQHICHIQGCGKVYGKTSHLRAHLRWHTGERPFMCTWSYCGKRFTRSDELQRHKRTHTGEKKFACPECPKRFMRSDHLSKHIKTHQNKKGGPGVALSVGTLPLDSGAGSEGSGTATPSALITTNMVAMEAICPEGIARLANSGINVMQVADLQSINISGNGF
Assay: ATG_Sp1_CIS: Attagene CIS-FACTORIAL HepG2 Assay for human Specificity Protein 1 (Sp1) (AID 2282961)
Conditions: HepG2 Sp1 cis-reporter transcription, actives raise or lower the signal
Method in brief: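 After transient transfection of HepG2 cells with cis-promoter reporter units and 24 h chemical treatment, reporter transcripts were quantified by RT-PCR and capillary electrophoresis fluorescence. Gain- and loss-of-signal fitted against DMSO.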
For `Cc1cc(NC(=O)C(=O)O)cc(C)c1Oc1ccc(O)c2c1CCC2`, the outcome was “inactive”.
In the case of `CCc1c(C(=O)NN2CCCCC2)nn(-c2ccc(Cl)cc2Cl)c1-c1ccc(Br)cc1`, the outcome is reported as “inactive”.
With `COc1cc(S(=O)(=O)O)c(C)cc1N=Nc1c(O)ccc2cc(S(=O)(=O)O)ccc12` the outcome was “inactive”.
With `CCOC(=O)C(C)(C)Oc1ccc(Cl)cc1` the outcome was “inactive”.
For `CCCCc1ccc2c(n1)[C@@H](c1ccc(OC)cc1C[C@H](C)C(=O)O)[C@H](C(=O)O)[C@H]2c1ccc2c(c1)OCO2`, the outcome was “inactive”.
In the case of `O=C(O)CCCCC(=O)O`, the outcome is reported as “inactive”.
For `CCCCCCCCCCCC(=O)OC`, the outcome was “inactive”.
In the case of `Cc1ccc(Cl)cc1`, the outcome is reported as “inactive”.
With `COCCOCCOC` the outcome was “inactive”.
With `CC(=O)OCCOCCOCCOC(C)=O` the outcome was “inactive”.
In the case of `O=C(O)Cc1ccccc1Nc1c(Cl)cccc1Cl`, the outcome is reported as “inactive”.
In the case of `Cc1ccccc1Cl`, the outcome is reported as “inactive”.
In the case of `NS(=O)(=O)c1cc2c(cc1Cl)NCNS2(=O)=O`, the outcome is reported as “inactive”.
With `NC(=O)Cn1c(=O)cc(CCN2CCN(c3nccc4sccc34)CC2)c2ccc(F)cc21` the outcome was “inactive”.
For `CCCCN(CCCC)CCCC`, the outcome was “inactive”.
For `O=c1[nH]cc(F)c(=O)[nH]1`, the outcome was “inactive”.
In the case of `Nc1nc(N)c2nc(CNc3ccc(C(=O)N[C@@H](CCC(=O)O)C(=O)O)cc3)cnc2n1`, the outcome is reported as “inactive”.

System: not listed separately
Assay: ATG_SREBP_CIS: Attagene CIS-FACTORIAL HepG2 Assay for human Sterol Regulatory Element Binding (SREBP) (AID 2282962)
Conditions: HepG2 Attagene cis-factorial SREBP reporter, mRNA; actives raise or lower the signal
Method in brief: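 mRNA induction of transfected cis-promoter reporters in HepG2 cells, 24 h post-dose. Detection: RT-PCR with 6-FAM-labelled products, HpaI digest, capillary electrophoresis. DMSO served as negative control and baseline.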
For `Cc1c(C(=O)O)c(O)cc2c1C(=O)c1c(O)c([C@@H]3O[C@H](CO)[C@@H](O)[C@H](O)[C@H]3O)c(O)c(O)c1C2=O`, the outcome was “inactive”.
In the case of `Cc1cc(NC(=O)C(=O)O)cc(C)c1Oc1ccc(O)c2c1CCC2`, the outcome is reported as “inactive”.
In the case of `CCCCCCCCCCO`, the outcome is reported as “inactive”.
In the case of `CCc1c(C(=O)NN2CCCCC2)nn(-c2ccc(Cl)cc2Cl)c1-c1ccc(Br)cc1`, the AC50 is reported as 0.719 µM (active).
In the case of `COc1cc(S(=O)(=O)O)c(C)cc1N=Nc1c(O)ccc2cc(S(=O)(=O)O)ccc12`, the outcome is reported as “inactive”.
In the case of `CCOC(=O)C(C)(C)Oc1ccc(Cl)cc1`, the outcome is reported as “inactive”.
For `CN1CCN(Cc2cc(-c3ccc4[nH]c(=O)oc4c3)co2)[C@@H](c2ccc(F)cc2)C1`, the AC50 was 33 µM (active).
In the case of `FC(F)(F)C(F)(F)C(F)(F)C(F)(F)C(F)(F)C(F)(F)CCI`, the outcome is reported as “inactive”.
For `CNC(=O)[C@H]1O[C@@H](n2cnc3c(NCc4cc(Cl)ccc4OCc4cc(C)no4)ncnc32)[C@H](O)[C@@H]1N`, the outcome was “inactive”.
With `CCCCc1ccc2c(n1)[C@@H](c1ccc(OC)cc1C[C@H](C)C(=O)O)[C@H](C(=O)O)[C@H]2c1ccc2c(c1)OCO2` the outcome was “inactive”.
For `O=C(O)CCCCC(=O)O`, the outcome was “inactive”.
With `CCCCCCCCCCCC(=O)OC` the AC50 was 59.6 µM (active).
For `Cc1ccc(Cl)cc1`, the outcome was “inactive”.
In the case of `CC(CO)OC(C)CO` (stereo not given) (tested in a mixture with another compound), the outcome is reported as “inactive”.
With `COCCOCCOC` the outcome was “inactive”.
In the case of `CC(=O)OCCOCCOCCOC(C)=O`, the outcome is reported as “inactive”.
In the case of `COc1cc(-c2nc(NC(=O)c3cc4cc(C)cc(C)c4n3CC(=O)O)sc2CCC2CCCCC2)c(OC)cc1Cl`, the outcome is reported as “inactive”.
In the case of `O=C(O)Cc1ccccc1Nc1c(Cl)cccc1Cl`, the outcome is reported as “inactive”.
With `Cc1ccccc1Cl` the outcome was “inactive”.
With `Cc1nc(C)nc(N2C[C@@H](C)N(c3ccnc([C@@H](C)O)n3)[C@@H](C)C2)n1` the outcome was “inactive”.
With `NS(=O)(=O)c1cc2c(cc1Cl)NCNS2(=O)=O` the outcome was “inactive”.
For `NC(=O)Cn1c(=O)cc(CCN2CCN(c3nccc4sccc34)CC2)c2ccc(F)cc21`, the AC50 was 18.4 µM (active).
For `Cc1cc(=O)[nH]c(=S)[nH]1`, the outcome was “inactive”.
For `CCCCN(CCCC)CCCC`, the outcome was “inactive”.
In the case of `Cc1nc(-c2ccc3c(c2)CCN(CCC2CCC(NC(=O)/C=C/c4ccc(F)cc4)CC2)CC3)no1` (stereo not given), the outcome is reported as “inactive”.
With `COc1cc(/C=C/C(=O)CC(=O)/C=C/c2ccc(O)c(OC)c2)ccc1O` the AC50 was 56.8 µM (active).
For `O=c1[nH]cc(F)c(=O)[nH]1`, the AC50 was 18.3 µM (active).
With `CN[C@H]1CC[C@@H](c2ccc(Cl)c(Cl)c2)c2ccc(S(N)(=O)=O)cc21` the AC50 was 3.7 µM (active).
With `Nc1nc(N)c2nc(CNc3ccc(C(=O)N[C@@H](CCC(=O)O)C(=O)O)cc3)cnc2n1` the outcome was “inactive”.
